A short description of assay [1]: KB-8-5-11 P-gp reporter qHTS against the NCATS DSHEA and TCM libraries (AID 1919977). Also: 0% is about no effect. In short, it runs like this:
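CellTiter-Glo luminescence measured viability after ~72 h exposure (37C, 5% CO2) of KB-8-5-11 cervical adenocarcinoma cells overexpressing P-gp. Colchicine was omitted during assay. Substances were tested as titrations.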

Assay [2] has as its target Tumor susceptibility gene 101 protein (Homo sapiens) (UniProt Q99816). The experiment in a line: qHTS Assay for Iinhibitors of HIV-1 Budding by Blocking the Interaction of PTAP/TSG101: Hit Validation (AID 651600). Also: potency is read from the fitted curve at half-maximal effect; nearly all actives have a fitted effect of over 70% in size. Put shortly:
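FITC-PTAP peptide (50 nM final) binding to Tsg101 binding domain (10 uM final) was measured by polarization after 20 min at r.t. with compounds, in 10 mM HEPES pH 7.5 buffer with 0.15 M NaCl and 0.01% Tween 20.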
A general note: qHTS replaces the single test concentration by a dilution series.

The target in assay [3] is Cytochrome P450 2D6 (Homo sapiens) (UniProt P10635). Briefly: Cytochrome P450 family 2 subfamily D member 6 (CYP2D6) small molecule antagonists: luciferase biochemical (cell-free) qHTS assay (AID 1645840; active = well fitted curve in the direction sought with a large enough effect in the repeat runs; an effect the other way counts as inactive or inconclusive; also: potency is read from the fitted curve at half-maximal effect; nearly all actives have a fitted effect of over 55% in size). In short, it runs like this:
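P450-Glo CYP2D6 system: proluciferin substrate converted by enzyme to luciferin, read by luminescence proportional to activity. Enzyme-substrate mix with compound 10 min at room temperature, then NADPH regeneration 1 h before detection reagent.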

For assay [4], the target named is Cytochrome P450 3A4 (Homo sapiens) (UniProt P08684). The experiment in a line: Cytochrome P450 family 3 subfamily A member 4 (CYP3A4) small molecule antagonists: luciferase qHTS assay (AID 1645841; active = well fitted curve in the direction sought with a large enough effect in the repeat runs; an effect the other way counts as inactive or inconclusive; also: nearly all actives have a fitted effect of over 45% in size). Put shortly:
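P450-Glo CYP3A4 enzyme with proluciferin substrate preincubated 10 min with compound at room temperature, then NADPH regeneration 1 h. Luciferin detection reagent added for 20 min; luminescence recorded. Ketoconazole positive control.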

In assay [5] the target is Cytochrome P450 2C9 (Homo sapiens) (UniProt P11712). Briefly: Cytochrome P450 family 2 subfamily C member 9 (CYP2C9) small molecule antagonists: luciferase biochemical (cell-free) qHTS assay (AID 1645842; active = well fitted curve in the direction sought with a large enough effect in the repeat runs; an effect the other way counts as inactive or inconclusive; also: % is scaled to controls: 0 for no effect and ±100 for the full control effect; nearly all actives have a fitted effect of over 55% in size). In short, it runs like this: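 P450-Glo CYP2C9 system: proluciferin substrate with enzyme in mix containing 0.4% BSA, 10 min at room temperature, then NADPH regeneration solution added and incubated 1 h at 37C. Detection reagent stopped reaction; luminescence read after 20 min as RLU.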

For assay [6], the target named is Dual specificity protein kinase CLK4 (Homo sapiens) (UniProt Q9HAZ1). Briefly: qHTS Assay for Inhibitors of CDC-like Kinase 4 (ADP-Glo Assay) (AID 1771). Also: % is scaled to controls: 0 for no effect and ±100 for the full control effect; nearly all actives have a fitted effect of over 70% in size. Put shortly: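 25 nM Clk4, 100 uM RS peptide, 1 uM ATP (final); 2 mM MgCl2, 0.5 mM EGTA, 2.5 mM DTT, 0.01% Triton X-100; 1 hr RT. ADP-Glo readout: ATP depletion 45 min, conversion/luciferase 30 min, luminescence.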

Assay [7] can be described thus: Cell Viability - Jurkat (AID 426;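 active = dose-dependent loss of cell ATP signal giving a full or clear fitted curve, ranked by lower potency value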; also: potency is read from the fitted curve at half-maximal effect). The note with it: qHTS. In short, it runs like this: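 Luminescent ATP read-out (CellTiter-Glo, 20 min at room temperature) after 40 hr compound exposure at 37 °C of Jurkat E6-1 cells, 5000/well. Decreased ATP taken as cytotoxicity; AC50 from standard Hill equation.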
The nature of assay [8]: Cell Viability - Hek293 (AID 427;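 active = compounds whose dose-response curve shows a full or clear partial loss of cell viability, called from curve shape rather than a numeric limit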;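 also: potency is read from the fitted curve at half-maximal effect; cells exposed to compound for 40 hours at 37 °C before reading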). The note with it: qHTS. In short, it runs like this:
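HEK293 cells in complete medium were exposed to compound for 40 hr at 37 °C, then cellular ATP was read by CellTiter-Glo luminescence. Data were normalized to DMSO (basal) and 100 uM tamoxifen (100% inhibition), and AC50 came from Hill fits.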

Assay [9] can be described thus: Cell Viability - HepG2 (AID 433; calls by dose curve; also: potency is read from the fitted curve at half-maximal effect). The note with it: qHTS. In short, it runs like this:
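Cytotoxicity read as ATP loss (CellTiter-Glo luminescence) after 40 hr compound exposure of HepG2, 1500 cells/well, 37 °C. AC50 by Hill equation; 0% set by DMSO, 100% inhibition by 100 uM tamoxifen.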

The nature of assay [10]: Cell Viability - MRC5 (AID 434; calls by dose curve;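 also: potency is read from the fitted curve at half-maximal effect; potency reflects cytotoxicity seen as loss of intracellular ATP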). To be noted: MRC5 lung fibroblast viability, qHTS. Put shortly: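 ATP luminescence read-out (CellTiter-Glo, 20 min RT) after 40 hr, 37 °C compound exposure of 1500 MRC5 cells/well. Data normalized to DMSO (basal) and 100 uM tamoxifen (100% inhibition); AC50 from standard Hill equation.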
Assay [11] is described as follows: Cell Viability - SK-N-SH (AID 435; calls by dose curve; also: potency is read from the fitted curve at half-maximal effect). To be noted: SK-N-SH neuroblastoma cell viability qHTS. Put shortly:
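qHTS cytotoxicity: CellTiter-Glo ATP luminescence after 40 h compound exposure of human neuroblastoma SK-N-SH cells at 37 °C. AC50 derived by Hill-equation fitting, with DMSO as basal and 100 uM tamoxifen as full inhibition.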

Assay [12] can be described thus: Cell Viability - N2a (AID 540).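 Also: plate controls were DMSO alone for no effect and tamoxifen control for full effect; nearly all actives have a fitted effect of over 45% in size.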 The note with it: N2a mouse neuroblastoma cell viability; at 92.2 µM (top of the series). In short, it runs like this:
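N2a mouse neuroblastoma, 1500 cells/well, 5 hr settle; compound 40 hr, 37 °C; CellTiter-Glo 20 min RT; luminescence; Hill-fit AC50.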

Assay [13] is described as follows: Cell Viability - HUV-EC-C (AID 542). Also: % is scaled to controls: 0 for no effect and ±100 for the full control effect; nearly all actives have a fitted effect of over 35% in size. Put shortly: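 Luminescent ATP read-out (CellTiter-Glo, 20 min room temperature) after 40 hr compound treatment of HUV-EC-C cells at 37 °C. Concentration-response data fitted with the standard Hill equation to give AC50; tamoxifen and doxorubicin served as positive controls.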
A short description of assay [14]: Cell Viability - H-4-II-E (AID 543). Also: % is scaled to controls: 0 for no effect and ±100 for the full control effect; nearly all actives have a fitted effect of over 35% in size. In short, it runs like this: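 qHTS, rat hepatoma H-4-II-E, 1500 cells/well; 40 hr compound exposure, 37 °C; CellTiter-Glo ATP luminescence after 20 min RT; AC50 by standard Hill fit.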
A short description of assay [15]: Cell Viability - SH-SY5Y (AID 544).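 Also: 0% = DMSO alone and -100% = 100 µM tamoxifen; nearly all actives have a fitted effect of over 55% in size.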 The note with it: SH-SY5Y neuroblastoma cell viability; viability change, negative = cytotoxic: at 92.2 µM (top of the series). Put shortly: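 SH-SY5Y, 1500 cells/well, 5 hr pre-incubation 37 °C; cpd 40 hr 37 °C; CellTiter-Glo 20 min RT; luminescence (ATP) read. qHTS concentration-response, Hill fit → AC50. Tamoxifen, doxorubicin as positive controls.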

Assay [16] is described as follows: Cell Viability - Mesenchymal (AID 546).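 Also: cells exposed to compound for 40 hours before reading; 0% = DMSO only and -100% = 100 µM tamoxifen.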 In short, it runs like this:
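Human renal mesenchymal cells (glomerulus-derived), 1000 cells/well, 5 hr 37 °C pre-incubation; compound 40 hr, 37 °C; CellTiter-Glo, 20 min RT; luminescence; AC50 via Hill equation.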

Assay [17] is described as follows: qHTS Assay for Identification of Small Molecule Inducers of Hypoxia Response (AID 2120; active = well fitted curve in the direction sought with a large enough effect in the signal ratio, with a control signal flat, not every such curve was filed as active; the % refers to the signal ratio; also: 0% is about no effect). Put shortly:
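Read-out: CCF4 FRET emission ratio 460nm/530nm (excitation 405nm), converted to %Activity, with AC50 fitted across a compound titration. ME-180 cells carried an HRE-driven beta-lactamase reporter; compound exposure 17 h, 37 degrees C.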

The target of assay [18] is Glucocorticoid receptor (Homo sapiens) (UniProt P04150). The experiment in a line: qHTS assay for small molecule antagonists of glucocorticoid receptor signaling (AID 588533; active = well fitted inhibition curve with a large enough effect in the signal ratio, with a control signal flat, not every such curve was filed as active; the % refers to the signal ratio;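 also: cells stimulated with 2 nM dexamethasone as agonist; % is scaled to controls: 0 for no effect and ±100 for the full control effect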). In short, it runs like this: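 Antagonist-mode qHTS: compound titrations added to GRE-bla HeLa cells, then dexamethasone 2 nM final; 18 h, 37 C. CCF4 FRET fluorescence normalized to dexamethasone and DMSO; IC50 from Hill fit.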

Assay [19] has as its target Cytochrome P450 2C19 (Homo sapiens) (UniProt P33261). Briefly: qHTS for inhibitors of CYP2C19 against the NCATS DSHEA and TCM libraries (AID 1919974). Also: % is scaled to controls: 0 for no effect and ±100 for the full control effect. Put shortly: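 Substances were tested against enzyme with a pro-luciferin substrate; minus-enzyme wells served as background. After NADPH-initiated oxidation (30-45 min, RT), light was generated with P450-Glo reagent.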

Assay [20] has as its target Nuclear receptor subfamily 1 group I member 2 (Homo sapiens) (UniProt O75469). The experiment in a line: Dual reporter qHTS for agonist of Pregnane X Receptor (hPXR) against the NCATS DSHEA and TCM libraries: Luminescence readout (AID 1920059). Also: 0% is about no effect. Put shortly:
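hPXR-Luc HepG2 cells, 2000/well in 5% charcoal-stripped FBS medium, attached 5 h, then exposed 24 h at 37C to compounds. Viability by CellTiter-Fluor, then luciferase luminescence with ONE-Glo.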

Consider 4 compounds from PubChem BioAssay (NCATS).

The structures appear in SMILES notation. Records with an inconclusive call do not appear. A number with no mark means an inactive call. Activity calls are given as the source filed them. Unless noted, calls follow the shape of the dose curve; as a rule, active = well fitted curve in the direction sought with a large enough effect; inconclusive = small, poorly fitted or top-dose-only effect, or another doubt; inactive = no such curve, though single readings can be large; an effect the other way counts as inactive or inconclusive.

Sequence of Cytochrome P450 2D6 (Homo sapiens) (P10635 whole entry, looked up): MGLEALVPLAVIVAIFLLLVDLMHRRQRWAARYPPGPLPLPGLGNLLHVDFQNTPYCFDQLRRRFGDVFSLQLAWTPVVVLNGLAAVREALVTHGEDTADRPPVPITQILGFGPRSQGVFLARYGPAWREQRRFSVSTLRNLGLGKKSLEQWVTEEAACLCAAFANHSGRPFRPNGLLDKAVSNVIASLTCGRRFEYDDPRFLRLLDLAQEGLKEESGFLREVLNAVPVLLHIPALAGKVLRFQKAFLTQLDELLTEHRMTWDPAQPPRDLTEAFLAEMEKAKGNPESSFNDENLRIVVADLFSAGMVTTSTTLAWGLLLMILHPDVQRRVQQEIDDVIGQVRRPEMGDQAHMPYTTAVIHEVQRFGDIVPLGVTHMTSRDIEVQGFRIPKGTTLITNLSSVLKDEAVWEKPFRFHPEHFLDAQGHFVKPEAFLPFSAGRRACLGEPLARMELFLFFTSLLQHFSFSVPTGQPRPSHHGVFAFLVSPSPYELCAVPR
Sequence of Glucocorticoid receptor (Homo sapiens) (P04150 whole entry, looked up): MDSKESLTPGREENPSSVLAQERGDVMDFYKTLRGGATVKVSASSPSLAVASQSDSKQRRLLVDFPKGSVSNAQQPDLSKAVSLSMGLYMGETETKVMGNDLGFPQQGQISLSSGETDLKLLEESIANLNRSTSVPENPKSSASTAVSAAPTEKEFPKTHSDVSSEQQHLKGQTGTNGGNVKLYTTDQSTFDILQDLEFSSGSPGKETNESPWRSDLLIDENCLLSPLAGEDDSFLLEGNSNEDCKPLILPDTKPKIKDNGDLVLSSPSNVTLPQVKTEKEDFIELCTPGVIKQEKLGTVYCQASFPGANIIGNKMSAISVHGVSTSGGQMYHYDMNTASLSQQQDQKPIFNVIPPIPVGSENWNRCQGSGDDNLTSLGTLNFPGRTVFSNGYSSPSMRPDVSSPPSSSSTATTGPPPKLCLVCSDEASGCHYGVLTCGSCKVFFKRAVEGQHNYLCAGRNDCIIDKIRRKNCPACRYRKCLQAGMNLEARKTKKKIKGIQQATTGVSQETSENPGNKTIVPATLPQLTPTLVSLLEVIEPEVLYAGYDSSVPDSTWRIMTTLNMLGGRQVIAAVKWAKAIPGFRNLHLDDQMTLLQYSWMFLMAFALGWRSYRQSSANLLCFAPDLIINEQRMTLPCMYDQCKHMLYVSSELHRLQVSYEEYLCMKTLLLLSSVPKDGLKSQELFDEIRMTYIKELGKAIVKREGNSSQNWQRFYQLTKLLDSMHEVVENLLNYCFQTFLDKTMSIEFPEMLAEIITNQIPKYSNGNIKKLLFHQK
Sequence of Cytochrome P450 2C19 (Homo sapiens) (P33261 whole entry, looked up): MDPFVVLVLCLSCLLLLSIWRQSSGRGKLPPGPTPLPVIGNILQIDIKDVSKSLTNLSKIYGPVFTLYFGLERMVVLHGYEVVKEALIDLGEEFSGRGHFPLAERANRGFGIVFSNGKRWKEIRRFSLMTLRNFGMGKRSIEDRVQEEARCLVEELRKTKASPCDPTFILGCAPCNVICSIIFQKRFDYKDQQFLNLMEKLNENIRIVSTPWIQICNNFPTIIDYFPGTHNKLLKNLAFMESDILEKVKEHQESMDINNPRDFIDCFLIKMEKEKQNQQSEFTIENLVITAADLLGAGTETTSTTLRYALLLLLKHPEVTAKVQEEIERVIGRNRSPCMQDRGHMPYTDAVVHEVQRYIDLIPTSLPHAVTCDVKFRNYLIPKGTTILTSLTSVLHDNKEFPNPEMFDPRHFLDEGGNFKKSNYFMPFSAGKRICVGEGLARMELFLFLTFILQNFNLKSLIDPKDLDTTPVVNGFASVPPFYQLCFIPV
Sequence of Nuclear receptor subfamily 1 group I member 2 (Homo sapiens) (O75469 whole entry, looked up): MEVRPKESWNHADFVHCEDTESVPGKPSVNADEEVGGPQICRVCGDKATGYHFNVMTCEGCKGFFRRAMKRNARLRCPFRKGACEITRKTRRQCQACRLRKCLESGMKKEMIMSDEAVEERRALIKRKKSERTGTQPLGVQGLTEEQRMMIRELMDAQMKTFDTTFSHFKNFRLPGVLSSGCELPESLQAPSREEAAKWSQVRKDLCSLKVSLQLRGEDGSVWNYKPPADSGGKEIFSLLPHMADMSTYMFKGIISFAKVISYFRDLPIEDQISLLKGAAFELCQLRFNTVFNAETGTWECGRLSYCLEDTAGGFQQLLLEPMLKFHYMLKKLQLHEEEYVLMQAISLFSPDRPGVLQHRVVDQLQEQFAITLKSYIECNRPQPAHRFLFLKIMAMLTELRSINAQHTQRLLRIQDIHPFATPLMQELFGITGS
Sequence of Cytochrome P450 2C9 (Homo sapiens) (P11712 whole entry, looked up): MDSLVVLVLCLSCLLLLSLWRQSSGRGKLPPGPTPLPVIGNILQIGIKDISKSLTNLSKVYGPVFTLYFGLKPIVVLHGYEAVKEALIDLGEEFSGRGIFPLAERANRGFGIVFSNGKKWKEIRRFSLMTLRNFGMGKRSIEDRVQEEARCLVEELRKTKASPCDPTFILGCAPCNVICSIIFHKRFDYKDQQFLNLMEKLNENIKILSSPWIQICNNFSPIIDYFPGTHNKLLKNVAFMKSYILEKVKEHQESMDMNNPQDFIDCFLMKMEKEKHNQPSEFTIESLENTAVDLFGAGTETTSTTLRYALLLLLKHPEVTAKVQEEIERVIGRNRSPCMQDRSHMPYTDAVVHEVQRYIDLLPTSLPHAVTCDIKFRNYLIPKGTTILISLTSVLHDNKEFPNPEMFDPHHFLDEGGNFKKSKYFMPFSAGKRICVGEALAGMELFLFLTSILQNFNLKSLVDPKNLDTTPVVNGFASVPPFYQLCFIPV
Sequence of Cytochrome P450 3A4 (Homo sapiens) (P08684 whole entry, looked up): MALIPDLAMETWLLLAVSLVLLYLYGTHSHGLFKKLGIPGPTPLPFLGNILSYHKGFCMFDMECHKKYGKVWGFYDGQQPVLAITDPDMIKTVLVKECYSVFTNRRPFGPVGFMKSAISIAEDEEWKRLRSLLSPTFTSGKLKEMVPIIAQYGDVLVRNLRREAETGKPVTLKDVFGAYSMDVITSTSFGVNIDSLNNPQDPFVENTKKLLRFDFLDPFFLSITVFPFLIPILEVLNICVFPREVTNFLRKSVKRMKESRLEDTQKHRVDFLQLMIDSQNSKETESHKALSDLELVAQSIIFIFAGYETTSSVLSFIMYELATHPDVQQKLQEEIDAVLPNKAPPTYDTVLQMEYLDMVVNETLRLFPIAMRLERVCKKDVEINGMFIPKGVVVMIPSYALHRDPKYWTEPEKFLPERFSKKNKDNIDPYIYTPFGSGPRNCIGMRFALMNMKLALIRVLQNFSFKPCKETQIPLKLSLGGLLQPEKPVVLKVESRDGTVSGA
Sequence of Tumor susceptibility gene 101 protein (Homo sapiens) (Q99816 whole entry, looked up, the tested form may be a part): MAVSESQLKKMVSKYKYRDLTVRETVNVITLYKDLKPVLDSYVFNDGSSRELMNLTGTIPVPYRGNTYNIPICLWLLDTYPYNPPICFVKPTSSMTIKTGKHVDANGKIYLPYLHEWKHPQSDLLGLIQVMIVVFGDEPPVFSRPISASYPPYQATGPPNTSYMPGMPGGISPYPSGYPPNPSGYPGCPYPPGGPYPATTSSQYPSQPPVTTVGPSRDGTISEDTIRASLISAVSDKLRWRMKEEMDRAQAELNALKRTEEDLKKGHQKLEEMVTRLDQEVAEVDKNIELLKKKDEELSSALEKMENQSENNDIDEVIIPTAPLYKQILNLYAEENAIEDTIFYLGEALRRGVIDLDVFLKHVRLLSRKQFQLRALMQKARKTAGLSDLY
Sequence of Dual specificity protein kinase CLK4 (Homo sapiens) (Q9HAZ1 whole entry, looked up): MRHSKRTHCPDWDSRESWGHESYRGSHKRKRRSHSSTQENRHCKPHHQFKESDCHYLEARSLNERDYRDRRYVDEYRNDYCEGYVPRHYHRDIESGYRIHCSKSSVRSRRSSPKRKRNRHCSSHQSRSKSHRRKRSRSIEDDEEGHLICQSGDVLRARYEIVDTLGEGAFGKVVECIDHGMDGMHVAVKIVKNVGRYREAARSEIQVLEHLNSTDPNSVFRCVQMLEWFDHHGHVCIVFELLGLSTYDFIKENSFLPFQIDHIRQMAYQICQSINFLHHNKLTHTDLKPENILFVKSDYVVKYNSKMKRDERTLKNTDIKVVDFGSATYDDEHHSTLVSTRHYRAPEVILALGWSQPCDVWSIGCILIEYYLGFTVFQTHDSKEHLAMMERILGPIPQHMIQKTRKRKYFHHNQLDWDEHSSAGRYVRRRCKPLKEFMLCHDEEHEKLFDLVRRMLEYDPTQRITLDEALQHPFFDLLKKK

For `COc1ccc2c(c1O)-c1c(OC)c(OC)cc3c1[C@H](C2)N(C)CC3`, in assay [1], the Potency result is “inactive”.

As for `CC1=NCCc2c1[nH]c1cc(O)ccc21`, the Potency in [2] is 3.26 µM (active); in assay [3] it was 12 µM (active). Further, in [4], the result was inactive. For the same compound, the Potency result in assay [5] is “inactive”.

Consider `CN1CCN(c2ncc3ncc(=O)n(C)c3n2)CC1`, for which the call in assay [6] was inactive.

On to `C=CCc1ccc2c(c1)OCO2`, for which the Potency in assay [7], in [8], in assay [9], in [10] and in [11] was greater than 92 µM each time. Moreover, the activity change, negative = cytotoxicity in [12] is -3.41%. Moreover, the Potency result in assay [13], in [14], in [15], in [18], in [19] and in assay [20] was “inactive” in each case. Besides, the outcome in assay [16] and in assay [17] was inactive.
